Experimental data from PubChem BioAssay (EPA / NIEHS).
Inconclusive results are not listed. Activity calls are given as the source filed them. Rule for the calls, unless noted: active = hit-call score of the fitted dose curve at least 0.9, where 1 is the maximum; inactive = score below 0.9.

Legend:
[1] = target: Bile acid receptor (Homo sapiens) (UniProt Q96RI1); experiment: ATG_FXR_TRANS: Attagene TRANS-FACTORIAL HepG2 Assay for Farnesoid X Receptor (FXR) (AID 2282979; active = hit-call score of the fitted dose curve at least 0.9, where 1 is the maximum;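 note: hits raise reporter mRNA above DMSO so AC50 marks FXR activation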); conditions: HepG2 Attagene TRANS FXR-GAL4 reporter transcription
Bile acid receptor (Homo sapiens), sequence (Q96RI1 whole entry, looked up, the tested form may be a part): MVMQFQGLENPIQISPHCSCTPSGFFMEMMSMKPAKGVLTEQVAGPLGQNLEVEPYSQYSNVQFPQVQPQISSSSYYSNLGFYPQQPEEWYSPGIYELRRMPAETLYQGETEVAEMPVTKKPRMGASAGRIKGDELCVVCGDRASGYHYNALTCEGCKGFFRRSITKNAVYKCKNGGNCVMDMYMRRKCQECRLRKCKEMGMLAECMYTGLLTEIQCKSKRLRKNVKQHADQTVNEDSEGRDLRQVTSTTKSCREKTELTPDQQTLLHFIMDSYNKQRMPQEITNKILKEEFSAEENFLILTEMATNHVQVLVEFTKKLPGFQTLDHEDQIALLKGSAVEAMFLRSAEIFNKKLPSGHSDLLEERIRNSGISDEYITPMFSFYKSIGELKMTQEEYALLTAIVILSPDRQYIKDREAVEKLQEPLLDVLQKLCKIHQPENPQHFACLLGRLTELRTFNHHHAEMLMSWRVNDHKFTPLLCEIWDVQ
In short: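 After 24 h chemical treatment of transfected HepG2 cells, GAL4-UAS reporter transcripts driven by an exogenous FXR-GAL4 fusion were measured by RT-PCR and capillary electrophoresis. Increases over DMSO were fitted.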

[2] = BSK_4H_Eotaxin3: BioMAP Diversity Plus: 4H Assay for Eotaxin 3 Biomarker Activity (AID 2283000); conditions: primary human endothelial cells (HUVEC); actives raise or lower the signal
In short: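 ELISA quantitation of CCL26 (Eotaxin-3) protein from chemically dosed human vascular endothelial cells at 24 h; increases and decreases both scored relative to DMSO-treated baseline.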

[3] = read-out: Intercellular Adhesion Molecule 1 (ICAM1), ICAM1 (gene 3383); experiment: BSK_3C_ICAM1: BioMAP Diversity Plus: 3C Assay for Intercellular Adhesion Molecule 1 (ICAM1) Biomarker Activity (AID 2283003); conditions: primary human endothelial cells (HUVEC); actives raise or lower the signal
In short: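 Chemicals are dosed onto primary human umbilical vein endothelium (3C system). After 24 h, ICAM-1 is measured by ELISA, and responses are fitted bidirectionally relative to DMSO.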

[4] = read-out: Monokine induced gamma interferon (MIG), CXCL9 (gene 4283); experiment: BSK_3C_MIG: BioMAP Diversity Plus: 3C Assay for Monokine induced gamma interferon (MIG) Biomarker Activity (AID 2283021); conditions: primary human endothelial cells (HUVEC); actives raise or lower the signal;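 for AC50: MIG protein level measured by immunoassay in the treated endothelial cultures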
In short: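 Endothelial primary cells (human umbilical vein) are dosed with test chemical in the 3C system. MIG levels are measured by ELISA at 24 h and fitted in both directions relative to DMSO.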

[5] = read-out: Urokinase-type plasminogen activator receptor (uPAR), PLAUR (gene 5329); experiment: BSK_4H_uPAR: BioMAP Diversity Plus: 4H Assay for Urokinase-type plasminogen activator receptor (uPAR) Biomarker Activity (AID 2283030); conditions: primary human endothelial cells (HUVEC); actives raise or lower the signal
In short: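 Endpoint derived via bidirectional curve fitting against DMSO baseline; readout was ELISA detection of uPAR on umbilical vein endothelial cells at 24 h post-treatment, with SRB-stained parallel cultures assessing cytotoxicity.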

[6] = read-out: Monokine induced gamma interferon (MIG), CXCL9 (gene 4283); experiment: BSK_BE3C_MIG: BioMAP Diversity Plus: BE3C Assay for Monokine induced gamma interferon (MIG) Biomarker Activity (AID 2283035); conditions: primary human bronchial epithelial cells; actives raise or lower the signal;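 note: MIG protein measured by ELISA in BE3C cultures after 24 h of dosing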
In short: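 Dose cells (human primary bronchial epithelial), incubate 24 h, quantify MIG by ELISA, then fit concentration–response in both directions relative to DMSO control.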

[7] = read-out: Plasminogen activator inhibitor-1 (PAI1), SERPINE1 (gene 5054); experiment: BSK_BE3C_PAI1: BioMAP Diversity Plus: BE3C Assay for Plasminogen activator inhibitor-1 (PAI1) Biomarker Activity (AID 2283037); conditions: primary human bronchial epithelial cells; actives raise or lower the signal
In short: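 Values derive from bidirectional fitting against DMSO baseline of PAI-1 levels, measured by ELISA in human bronchial epithelial cells 24 h after compound addition.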

[8] = read-out: urokinase plasminogen activator (uPA), PLAU (gene 5328); experiment: BSK_BE3C_uPA: BioMAP Diversity Plus: BE3C Assay for urokinase plasminogen activator (uPA) Biomarker Activity (AID 2283038); conditions: primary human bronchial epithelial cells; actives raise or lower the signal;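 note: uPA protein level quantified by ELISA in cell cultures; uPA read one day after compound addition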
In short: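 Using confluent primary human lung bronchial epithelial cultures, we dosed chemicals, waited 24 h, then ran a uPA ELISA, fitting bidirectionally against DMSO.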

[9] = read-out: Tissue plasminogen activator (tPA), PLAT (gene 5327); experiment: BSK_BE3C_tPA: BioMAP Diversity Plus: BE3C Assay for Tissue plasminogen activator (tPA) Biomarker Activity (AID 2283041); conditions: primary human bronchial epithelial cells; actives raise or lower the signal;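 note: tPA level quantified by ELISA one day after compound addition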
In short: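 Gain- or loss-of-signal in tPA, measured by ELISA, derived by bidirectional fitting against DMSO. Cells: human primary bronchial epithelial; read at 24 h after chemical dosing.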

[10] = read-out: serum amyloid A (SAA), SAA1 (gene 6288); experiment: BSK_CASM3C_SAA: BioMAP Diversity Plus: CASM3C Assay for serum amyloid A (SAA) Biomarker Activity (AID 2283049); conditions: primary human coronary artery smooth muscle cells; actives raise or lower the signal;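 note: SAA protein level quantified by ELISA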
[11] = read-out: Thrombomodulin, THBD (gene 7056); experiment: BSK_CASM3C_Thrombomodulin: BioMAP Diversity Plus: CASM3C Assay for Thrombomodulin Biomarker Activity (AID 2283051); conditions: primary human coronary artery smooth muscle cells; actives raise or lower the signal;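 note: thrombomodulin protein level measured by ELISA 24 h after dosing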
[12] = ATG_ERE_CIS: Attagene CIS-FACTORIAL HepG2 Assay for Estrogen Response Element (ERE) (AID 2282940); conditions: HepG2 ERE cis-reporter, Attagene RNA transcript; actives raise or lower the signal
In short: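 Readout: reporter mRNA induction by RT-PCR, FAM-labelled primer extension, HpaI digestion and capillary electrophoresis, 24 h after dosing transfected HepG2 cells. Endogenous transcription factors act on cis-element-regulated reporters. Gain or loss fitted against DMSO.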

[13] = CCTE_Harrill_HTTr_Apoptosis_MCF7: CCTE's 6-hour Apoptosis Assessment for the High-Throughput Transcriptomics (HTTr) Platform, in MCF-7 cells cultured in DMEM + 10% fetal bovine serum, Harrill Lab (AID 2284011)
In short: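 Apoptosis in MCF-7 cells grown in DMEM with 10% fetal bovine serum was scored after a six hour exposure by high content imaging of caspase-3/7 activation (CellEvent Caspase 3/7 Green), with DMSO serving as negative control and baseline.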

[14] = target: Estrogen-related receptor gamma (Homo sapiens) (UniProt P62508); experiment: ATG_ERRg_TRANS: Attagene TRANS-FACTORIAL HepG2 Assay for human Estrogen-Related Receptor gamma (ERRg) (AID 2282977; active = hit-call score of the fitted dose curve at least 0.9, where 1 is the maximum;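 note: hits increase reporter signal over DMSO so potencies reflect activators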); conditions: HepG2 Attagene TRANS reporter, ERRg transactivation
Estrogen-related receptor gamma (Homo sapiens), sequence (P62508 whole entry, looked up, the tested form may be a part): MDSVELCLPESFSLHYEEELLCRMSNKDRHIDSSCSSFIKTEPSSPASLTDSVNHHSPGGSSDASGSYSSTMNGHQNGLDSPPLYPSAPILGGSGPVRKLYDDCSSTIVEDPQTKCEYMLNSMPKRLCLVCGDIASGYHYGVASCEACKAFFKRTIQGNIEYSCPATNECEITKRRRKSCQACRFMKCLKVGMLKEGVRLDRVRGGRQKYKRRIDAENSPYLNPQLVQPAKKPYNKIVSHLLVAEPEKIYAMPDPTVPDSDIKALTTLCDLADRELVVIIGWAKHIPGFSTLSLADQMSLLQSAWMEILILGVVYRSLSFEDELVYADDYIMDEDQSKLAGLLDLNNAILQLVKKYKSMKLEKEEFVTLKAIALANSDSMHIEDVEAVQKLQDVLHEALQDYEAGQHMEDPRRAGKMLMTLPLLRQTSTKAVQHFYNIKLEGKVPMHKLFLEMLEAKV
In short: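 Induction of reporter transcripts through a chimeric NR-Gal4 protein is quantified in transfected human HepG2 liver cells after 24 h chemical exposure, using RT-PCR with capillary electrophoresis detection and DMSO as baseline.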

[15] = target: Estrogen receptor beta (Homo sapiens) (UniProt Q92731); experiment: OT_ER_ERbERb_1440: Odyssey Thera (OT) 24-hour HEK293T Protein-Complementation Assay for Estrogen Receptor-beta/-beta Homodimer (AID 2283380; active = hit-call score of the fitted dose curve at least 0.9, where 1 is the maximum;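 note: scored as signal increase over DMSO baseline for both agonists and antagonists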)
Estrogen receptor beta (Homo sapiens), sequence (Q92731 whole entry, looked up, the tested form may be a part): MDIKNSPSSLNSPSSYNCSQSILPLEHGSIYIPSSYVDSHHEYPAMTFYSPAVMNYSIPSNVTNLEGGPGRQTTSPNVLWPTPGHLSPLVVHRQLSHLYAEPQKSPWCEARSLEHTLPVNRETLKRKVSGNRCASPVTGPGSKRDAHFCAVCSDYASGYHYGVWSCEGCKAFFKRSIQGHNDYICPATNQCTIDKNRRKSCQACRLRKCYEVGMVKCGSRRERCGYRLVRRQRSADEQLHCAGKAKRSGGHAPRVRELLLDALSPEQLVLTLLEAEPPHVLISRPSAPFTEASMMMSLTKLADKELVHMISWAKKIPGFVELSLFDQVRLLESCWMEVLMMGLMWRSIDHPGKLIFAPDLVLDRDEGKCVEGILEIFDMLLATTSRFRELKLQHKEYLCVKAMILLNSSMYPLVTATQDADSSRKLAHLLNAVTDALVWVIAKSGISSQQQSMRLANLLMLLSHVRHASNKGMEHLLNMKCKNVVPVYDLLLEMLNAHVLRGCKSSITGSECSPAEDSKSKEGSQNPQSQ
In short: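 HEK293T cells stably expressing ER beta LBD (aa 310-547) homodimer fragment-complementation reporter, dosed 24 h. Cells formaldehyde-fixed, Draq5-stained; gain in nuclear (agonist) or nuclear plus cytoplasmic (antagonist) fluorescence versus DMSO read by laser scanning cytometry.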

[16] = target: Retinoic acid receptor RXR-alpha (Homo sapiens) (UniProt P19793); experiment: OT_NURR1_NURR1RXRa_1440: Odyssey Thera (OT) 24-hour HEK293T Protein Complementation Assay for Nurr1/retinoid X receptor (RXR) (AID 2283386; active = hit-call score of the fitted dose curve at least 0.9, where 1 is the maximum)
Retinoic acid receptor RXR-alpha (Homo sapiens), sequence (P19793 whole entry, looked up, the tested form may be a part): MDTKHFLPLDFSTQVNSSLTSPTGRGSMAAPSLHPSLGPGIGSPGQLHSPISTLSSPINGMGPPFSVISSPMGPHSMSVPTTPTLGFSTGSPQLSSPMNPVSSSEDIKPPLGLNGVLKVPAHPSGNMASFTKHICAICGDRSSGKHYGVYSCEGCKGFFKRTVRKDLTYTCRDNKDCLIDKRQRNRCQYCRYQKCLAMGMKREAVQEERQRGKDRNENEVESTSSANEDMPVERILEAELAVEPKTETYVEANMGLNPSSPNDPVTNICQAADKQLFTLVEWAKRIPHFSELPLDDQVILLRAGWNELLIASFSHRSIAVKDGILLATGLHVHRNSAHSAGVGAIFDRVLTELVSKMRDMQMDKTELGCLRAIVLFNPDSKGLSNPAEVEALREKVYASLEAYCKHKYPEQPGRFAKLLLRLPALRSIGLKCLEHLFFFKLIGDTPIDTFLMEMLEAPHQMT
In short: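 Steps: fragment-tagged Nurr1 and RXRα expressed in HEK293T; compounds added; after 24 h, complemented reporter quantified by fluorescence intensity; signal increase over DMSO fitted as the single endpoint.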

[17] = ACEA_AR_agonist_AUC_viability: ACEA Biosciences xCELLigence Real-Time Cell Analysis on Androgen Receptor Agonism for Viability (AID 2283775; active = hit-call score of the fitted dose curve at least 0.9, where 1 is the maximum)
In short: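 22Rv1 cells; impedance growth kinetics; 8-pt 1:4 dilutions from 100 uM top final, ≤0.5% DMSO; n = 2; 80 h read; AUC viability, loss-of-signal vs DMSO.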

[18] = ACEA_AR_antagonist_AUC_viability: ACEA Biosciences xCELLigence Real-Time Cell Analysis on Androgen Receptor Antagonism for Viability (AID 2283776; active = hit-call score of the fitted dose curve at least 0.9, where 1 is the maximum;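 note: 22Rv1 human prostate cancer cells growing on impedance electrode plates; area under impedance growth curve at 80 h after dosing as viability; hits lower the growth signal relative to DMSO meaning cytotoxicity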)
In short: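 Impedance read-out (RT-CES): area under growth curve at 80 h post-dose, loss of signal scored vs DMSO baseline. 22Rv1 cells; 8-pt 1:4 series, top 100 uM final, ≤0.5% DMSO; biological duplicate.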

[19] = CCTE_Harrill_HTTr_Viability_MCF7: CCTE's 6-hour Cell Viability Assessment for the High-Throughput Transcriptomics (HTTr) Platform, in MCF-7 cells cultured in DMEM + 10% fetal bovine serum, Harrill Lab (AID 2284010)
In short: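 Read-out is propidium iodide gain of signal by high-content imaging, reflecting membrane integrity loss. Measurements are taken 6 h after dosing, eight concentrations per chemical, with DMSO serving as baseline for bidirectional curve fitting.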

[20] = target: Retinoic acid receptor RXR-alpha (Homo sapiens) (UniProt P19793); experiment: OT_NURR1_NURR1RXRa_0480: Odyssey Thera (OT) 8-hour HEK293T Protein Complementation Assay for Nurr1/retinoid X receptor (RXR) (AID 2283385; active = hit-call score of the fitted dose curve at least 0.9, where 1 is the maximum)
In short: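 Interaction of bait and prey reconstitutes a functional reporter, whose fluorescence was measured in HEK293T cells dosed with compound for 8 hours. Signal gain relative to DMSO defined the single endpoint.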

Measured: AC50

COCC(=O)N(c1c(C)cccc1C)N1CCOC1=O
inactive: [1] | [2] | [3] | [4] | [5] | [6] | [7] | [8] | [9] | [10] | [11]

CN(C)CCC#N
inactive: [12] | [13]

CC(C)C(=O)Cl
inactive: [14] | [1]

O=C(NC(=O)c1c(F)cccc1F)Nc1ccc(Oc2ccc(C(F)(F)F)cc2Cl)cc1F
inactive: [1] | [15] | [17] | [18] | [19]
active: [16] 31.3 µM

C=CCO
inactive: [20] | [16] | [17]

[CH3][Sn]([CH3])([Cl])[Cl]
active: [16] 82.1 µM
inactive: [14] | [20] | [17] | [18]

CC(C)CCCCCCCOC(=O)c1ccccc1C(=O)OCCCCCCCC(C)C
inactive: [14] | [1] | [2] | [3] | [4] | [5] | [6] | [7] | [8] | [9] | [10] | [11] | [19] | [13]

CC[N+](=O)[O-]
inactive: [15] | [16] | [18]

c1ccc(Nc2ccc3ccccc3c2)cc1
active: [12] 8.6 µM | [3] 30.6 µM | [4] 33 µM | [5] 31.3 µM | [7] 20 µM | [11] 8.69 µM
inactive: [1] | [2] | [6] | [8] | [9] | [10]

CCOC(=O)NC(=S)Nc1ccccc1NC(=S)NC(=O)OCC
active: [18] 4.35 µM
inactive: [14] | [15] | [19]

c1ccc2c(c1)CCCC2
inactive: [12] | [1] | [15] | [20] | [17] | [18]

CNC(=O)Oc1cc(C)c(SC)c(C)c1
active: [12] 26.5 µM | [2] 20 µM
inactive: [3] | [4] | [5] | [6] | [7] | [8] | [9] | [10] | [11] | [19]

CCOP(=O)(OCC)Oc1ccc([N+](=O)[O-])cc1
inactive: [1] | [15] | [20] | [16] | [19] | [13]
